Assay [1] is described as follows: Confirmation and Secondary Assay for Modulators of Hemoglobin Beta Chain Splicing at IVS2 705 locus (AID 930).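 Note: HeLa cells stably expressing the EGFP-705 splicing reporter; GFP fluorescence per well restored by corrected splicing of the IVS2-705 intron in EGFP.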 As to conditions: HeLa EGFP-705 splicing reporter, GFP fluorescence, 48 h; series mostly up to 46.1 µM. Put shortly: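 Read-out: total peak GFP fluorescence per well (488 nm excitation, 500-520 nm emission) by laser-scanning cytometry. Cells: HeLa EGFP-705 splicing reporter, 2 days compound exposure in Optimem/2% FCS.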

The nature of assay [2]: MultiTox-Fluor Cytotoxicity Assay - LYMP1-001 - Dead Cells (AID 946). Particulars: LYMP1-001 lymphoblastoid cells, dead-cell protease fluorescence; series mostly up to 92.2 µM. Put shortly: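 Cytotoxicity as increased dead-cell protease fluorescence (bis-AAF-R110, 485/520 nm), read 60 min after MultiTox-Fluor reagent. Human lymphoblastoid line exposed 16 h; Hill-fitted AC50, with DMSO as 0% and 15 uM tetraoctylammonium bromide as 100%.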

Assay [3] in a line: MultiTox-Fluor Cytotoxicity Assay - LYMP1-001 - Live Cells (AID 947). As to conditions: LYMP1-001 lymphoblastoid cells, live-cell protease fluorescence viability; series mostly up to 92.2 µM. From the text: (§1) NIH Chemical Genomics Center [NCGC]
(§2) NIH Molecular Libraries Screening Centers Network [MLSCN]
(§3) National Institutes of Environmental Health Sciences [NIEHS]
(§4) National Toxicology Program [NTP]
We have developed a 1536-well cell-based assay for quantitative high throughput screening (qHTS) against a number of cell lines to determine in vitro cytotoxicity of small molecules. This particular assay uses a human lymphoblastoid cell line (LYMP1-001) purchased from Coriell Institute.
(§5) NCGC Assay Protocol Summary:
The MultiTox-Fluor Cytotoxicity Assay (Promega) is a homogeneous method to simultaneously measure the relative number of live and dead cells in culture by detecting changes in cell membrane integrity. There are two fluorogenic peptide substrates in the assay reagent. Viable cells are determined when the cell-permeant substrate (GF-AFC) enters the cell and is cleaved by protease from live cells resulting in liberated fluorophore. […] The dead cells are determined by using fluorogenic cell-impermeant peptide substrate (bis-AAF-R110) which cleaved by dead cell proteases leaking from damaged cell membrane.
Using the MultiTox-Fluor Cytotoxicity Assay, the relative number of live cells was measured in the lymphoblastoid cell line with complete culture medium following compound treatment for 16 hours. […] AC50 values were determined from concentration-response data modeled with the standard Hill equation. […]

Assay [4] in a line: Cell Viability - LYMP1-002 - Assay at 16 hr (AID 948). Particulars: LYMP1-002 lymphoblastoid cell viability; series mostly up to 92.2 µM. Put shortly:
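In this qHTS, lymphoblastoid LYMP1-002 cells (human) receive compounds for 16 hr at 37 C. Viability is taken from CellTiter-Glo ATP luminescence, and AC50 derives from standard Hill fits.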

A short description of assay [5]: MultiTox-Fluor Cytotoxicity Assay - LYMP1-002 - Live Cells (AID 955). As to conditions: LYMP1-002 lymphoblastoid live-cell protease fluorescence viability; series mostly up to 46.1 µM. Put shortly:
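In this qHTS viability format, lymphoblastoid cells (LYMP1-002, human) received compound for 16 hr at 37 C. Fluorogenic GF-AFC cleavage by viable cells was detected at 405/510 nm after 1 h at room temperature.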

Assay [6] in a line: MultiTox-Fluor Cytotoxicity Assay - LYMP1-002 - Dead Cells (AID 960). Note: nearly all actives have a fitted effect of over 60% in size. As to conditions: LYMP1-002 lymphoblastoid cells, dead-cell protease fluorescence; series mostly up to 46.1 µM. Put shortly:
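Concentration-dependent increases in membrane-leaked protease activity are quantified in LYMP1-002 cells after 16 hr treatment; values are normalized against DMSO and tetraoctylammonium bromide (15 uM) controls and AC50 derived by Hill modeling.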

A short description of assay [7]: MultiTox-Fluor Cytotoxicity Assay - LYMP1-003 - Dead Cells (AID 961). Note: nearly all actives have a fitted effect of over 70% in size. As to conditions: LYMP1-003 lymphoblastoid cells, dead-cell protease fluorescence; series mostly up to 92.2 µM. Put shortly: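 Dead-cell protease release, detected as bis-AAF-R110 fluorescence at 485/520 nm, was measured in LYMP1-003 cells after 16 h compound treatment at 37 C. AC50 values came from Hill-modeled qHTS curves normalized to DMSO (0%) and 15 uM tetraoctylammonium bromide (100%).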

Assay [8] is described as follows: MultiTox-Fluor Cytotoxicity Assay - LYMP1-003 - Live Cells (AID 962).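 Note: cells exposed to compound for 16 hours at 37 °C; cytotoxic hits lower the live-cell protease signal.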 As to conditions: LYMP1-003 lymphoblastoid cells, MultiTox-Fluor live-cell protease fluorescence; series mostly up to 92.2 µM. The essentials: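 Human lymphoblastoid line LYMP1-003 in complete culture medium, treated 16 hr with titrated compounds. Viable cells quantified via cell-permeant GF-AFC substrate fluorescence; AC50 derived by Hill fitting.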

Assay [9] is described as follows: Cell Viability - LYMP1-003 - Assay at 24 hr (AID 963). Particulars: LYMP1-003 lymphoblastoid cell viability; series mostly up to 92.2 µM.
Source text: as §1, §2, §3, §4
We have developed a 1536-well cell-based assay for quantitative high throughput screening (qHTS) against a number of cell lines to determine in vitro cytotoxicity of small molecules. This particular assay uses a human lymphoblastoid cell line (LYMP1-003) purchased from Coriell Institute for Medical Research.
as §5
The CellTiter-Glo luminescent cell viability assay (Promega) is a homogeneous method to measure the number of viable cells in culture. The end point readout of this assay is based on quantitation of intracellular ATP, an indicator of metabolic activity, using the luciferase reaction. […]
Using the CellTiter-Glo luminescent cell viability assay, the amount of cellular ATP was measured in the lymphoblastoid cell line with complete culture medium following compound treatment for 24 hours. […] Library compounds were measured for their ability to cause acute toxicity in the cell line, as reflected by a decrease in intracellular ATP levels, in a concentration-dependent manner. […] AC50 values were determined from concentration-response data modeled with the standard Hill equation. […]
8. Detection; Luminescence; Viewlux plate reader […]

The nature of assay [10]: Cell Viability - LYMP1-003 - Assay at 40 hr (AID 964). Note: nearly all actives have a fitted effect of over 60% in size. Particulars: LYMP1-003 lymphoblastoid viability; series mostly up to 92.2 µM. Put shortly:
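Acute toxicity is scored as a concentration-dependent loss of intracellular ATP in LYMP1-003 cells (2500/well, complete medium) after 40 hr at 37 C, measured by CellTiter-Glo luminescence; AC50 values derive from standard Hill modelling.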

SMILES strings stand for the structures. Inconclusive results are not listed. Activity calls are given as the source filed them. Calls come from the whole dose curve; as a rule, active = well fitted curve in the direction sought with a large enough effect; inconclusive = small, poorly fitted or top-dose-only effect, or another doubt; inactive = no such curve, though single readings can be large; an effect the other way counts as inactive or inconclusive.

As for `CS(=O)(=O)c1ccc(C2=C(c3ccccc3)C(=O)OC2)cc1`, the call in [1] was inactive.

On to `COc1ccc2ccc(=O)oc2c1CC=C(C)C`, for which, in assay [1], the call was inactive.

As to `CC(NCCc1ccc(O)cc1)C(O)c1ccc(O)cc1` (centres undefined), the result in assay [1] was inactive.

`NCC1CCC(C(=O)O)CC1` (centres undefined): the outcome in [1] was inactive.

As for `Cc1cc2nc3c(=O)[nH]c(=O)nc-3n(CC(O)C(O)C(O)CO)c2cc1C` (centres undefined), the result in [1] was inactive.

Take `COc1ccnc(CS(=O)c2nc3ccc(OC(F)F)cc3[nH]2)c1OC` (centres undefined): the compound was called inactive in assay [1].

For `CCC(c1ccc(O)cc1)C(CC)c1ccc(O)cc1` (centres undefined), the compound was called inactive in assay [1].

Regarding `CC1(C)OC2CC3C4CC(F)C5=CC(=O)C=CC5(C)C4C(O)CC3(C)[C@]2(C(=O)CO)O1` (some centres undefined), in [1], the call was inactive.

For the compound `OC(c1cc(C(F)(F)F)nc2c(C(F)(F)F)cccc12)C1CCCCN1` (centres undefined), in assay [1], the compound was called inactive.

For the compound `C[C@@H]1C[C@H]2[C@@H]3CCC4=CC(=O)C=C[C@]4(C)[C@@]3(F)[C@@H](O)C[C@]2(C)[C@@]1(O)C(=O)CO`, the compound was called inactive in assay [2], in assay [3], in [4], in assay [5], in assay [6] and in assay [7]. In addition, the compound was classed as inactive in assay [8], in [9] and in [10].

In the case of `O=C1C(CCC(O)c2ccc(F)cc2)C(c2ccc(O)cc2)N1c1ccc(F)cc1` (centres undefined), the compound was classed as inactive in assay [1].
